Source: PubChem BioAssay AID1159580 (chemical genetic matrix, 2015)
Values joined by “and” are separate entries in the source; they are usually repeats but may differ in a detail not shown here. Identical values can stand only once. Out of some 5,500 compounds screened, about 2,000 (36%) were called active. Inconclusive results (about 18%) are left out. Rule as the data show it: active = normalized growth mostly below about 0.91 (no sharp cut-off); inconclusive = no clear call, values can overlap the other calls; inactive = mostly above about 0.92. This is one part of the list.

Assay: chemical genetic growth profiling, strain panel (AID 1159580);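 also: tested at 20 µM; growth read once vehicle control cultures reached saturation at 30 °C; 1 = growth at the plate median or of vehicle wells; lower values mean less growth of the strain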
Conditions: growth OD

Measured: normalized growth

CN1CCN(C2=Nc3ccccc3Oc3ccc(Cl)cc32)CC1
inactive: S. cerevisiae deletion strains, locus YJR075W, strain HOC1, hits give low values 0.996 | S. cerevisiae deletion strains, locus YKL009W, strain mrt4, hits give low values 0.98 | S. cerevisiae deletion strains, locus YKL068W, hits give low values 0.992 | S. cerevisiae deletion strains, locus YKL085W, strain MDH1 (second series), hits give low values 1.02 | S. cerevisiae deletion strains, locus YKL085W, strain MDH1, hits give low values 1.02 | S. cerevisiae deletion strains, locus YKL160W, strain elf1, hits give low values 0.958 | S. cerevisiae deletion strains, locus YKL190W, strain CNB1, hits give low values 1 | S. cerevisiae deletion strains, locus YKR001C, strain vps1, hits give low values 0.998 | S. cerevisiae deletion strains, locus YKR026C, strain gcn3, hits give low values 0.983 | S. cerevisiae deletion strains, locus YKR091W, strain srl3, hits give low values 0.975 | S. cerevisiae deletion strains, locus YLL001W, strain dnm1, hits give low values 1 | S. cerevisiae deletion strains, locus YLL026W, hits give low values 0.972 | S. cerevisiae deletion strains, locus YLL041C, strain sdh2, hits give low values 0.987 | S. cerevisiae deletion strains, locus YLR027C, strain aat2, hits give low values 0.975 | S. cerevisiae deletion strains, locus YLR039C, strain RIC1, hits give low values 1.13 | S. cerevisiae deletion strains, locus YLR058C, strain SHM2, hits give low values 0.986 | S. cerevisiae deletion strains, locus YLR102C, strain apc9, hits give low values 0.994 | S. cerevisiae deletion strains, locus YLR113W, strain HOG1, hits give low values 1.03 | S. cerevisiae deletion strains, locus YLR221C, strain rsa3, hits give low values 1.01 | S. cerevisiae deletion strains, locus YLR258W, strain gsy2, hits give low values 0.975 | S. cerevisiae deletion strains, locus YLR262C, strain YPT6 (second series), hits give low values 0.992 | S. cerevisiae deletion strains, locus YLR262C, strain YPT6, hits give low values 1.13 | S. cerevisiae deletion strains, locus YLR268W, strain sec22, hits give low values 0.995 | S. cerevisiae deletion strains, locus YLR320W, strain mms22, hits give low values 1.04 | S. cerevisiae deletion strains, locus YLR330W, strain CHS5, hits give low values 0.997 | S. cerevisiae deletion strains, locus YLR342W, strain FKS1 (second series), hits give low values 0.948 | S. cerevisiae deletion strains, locus YLR342W, strain FKS1, hits give low values 0.994 | S. cerevisiae deletion strains, locus YLR357W, strain rsc2, hits give low values 0.964 | S. cerevisiae deletion strains, locus YLR370C, strain arc18, hits give low values 0.967 | S. cerevisiae deletion strains, locus YLR371W, strain rom2, hits give low values 0.995 | S. cerevisiae deletion strains, locus YLR384C, strain iki3, hits give low values 1 | S. cerevisiae deletion strains, locus YLR418C, strain cdc73, hits give low values 0.988 | S. cerevisiae deletion strains, locus YML016C, strain PPZ1, hits give low values 0.981 | S. cerevisiae deletion strains, locus YML032C, strain rad52, hits give low values 0.989 | S. cerevisiae deletion strains, locus YML120C, strain ndi1, hits give low values 1.01 | S. cerevisiae deletion strains, locus YML124C, strain tub3, hits give low values 0.992 | S. cerevisiae deletion strains, locus YMR058W, strain fet3, hits give low values 0.957 | S. cerevisiae deletion strains, locus YMR078C, strain ctf18, hits give low values 0.979 | S. cerevisiae deletion strains, locus YMR125W, strain sto1, hits give low values 0.942 | S. cerevisiae deletion strains, locus YMR129W, hits give low values 0.964 | S. cerevisiae deletion strains, locus YMR205C, strain PFK2, hits give low values 0.995 | S. cerevisiae deletion strains, locus YMR223W, strain ubp8, hits give low values 0.976 | S. cerevisiae deletion strains, locus YMR231W, strain pep5, hits give low values 0.982 | S. cerevisiae deletion strains, locus YMR263W, strain SAP30, hits give low values 0.994 | S. cerevisiae deletion strains, locus YMR307W, strain GAS1, hits give low values 0.971 and 1.01 | S. cerevisiae deletion strains, locus YNL067W, strain RPL9B, hits give low values 1.01 | S. cerevisiae deletion strains, locus YNL071W, strain lat1, hits give low values 1 | S. cerevisiae deletion strains, locus YNL128W, strain TEP1, hits give low values 0.997 and 1.01 | S. cerevisiae deletion strains, locus YNL153C, strain GIM3, hits give low values 0.995 and 1 | S. cerevisiae deletion strains, locus YNL175C, strain NOP13, hits give low values 0.959 | S. cerevisiae deletion strains, locus YNL183C, strain NPR1, hits give low values 0.951 | S. cerevisiae deletion strains, locus YNL197C, strain WHI3, hits give low values 0.991 | S. cerevisiae deletion strains, locus YNL209W, strain ssb2, hits give low values 0.968 | S. cerevisiae deletion strains, locus YNL224C, strain SQS1, hits give low values 1 | S. cerevisiae deletion strains, locus YNL233W, strain BNI4, hits give low values 0.997 | S. cerevisiae deletion strains, locus YNL248C, strain rpa49, hits give low values 0.959 | S. cerevisiae deletion strains, locus YNL250W, strain rad50, hits give low values 0.973 | S. cerevisiae deletion strains, locus YNL271C, strain bni1, hits give low values 0.988 | S. cerevisiae deletion strains, locus YNL298W, strain CLA4, hits give low values 1.01 | S. cerevisiae deletion strains, locus YNL307C, strain MCK1, hits give low values 0.986 | S. cerevisiae deletion strains, locus YNL322C, strain KRE1 (second series), hits give low values 0.958 | S. cerevisiae deletion strains, locus YNL322C, strain KRE1, hits give low values 0.992 | S. cerevisiae deletion strains, locus YNR049C, strain mso1, hits give low values 0.968 | S. cerevisiae deletion strains, locus YNR052C, strain pop2, hits give low values 0.987 | S. cerevisiae deletion strains, locus YOL006C, strain TOP1, hits give low values 0.951 | S. cerevisiae deletion strains, locus YOL012C, strain htz1 1.28 | S. cerevisiae deletion strains, locus YOL147C, strain pex11, hits give low values 0.999 | S. cerevisiae deletion strains, locus YOR001W, strain rrp6, hits give low values 0.995 | S. cerevisiae deletion strains, locus YOR061W, strain CKA2, hits give low values 0.991 | S. cerevisiae deletion strains, locus YOR069W, strain VPS5, hits give low values 0.97 | S. cerevisiae deletion strains, locus YOR070C, strain gyp1, hits give low values 0.982 | S. cerevisiae deletion strains, locus YOR080W, strain dia2, hits give low values 0.969 | S. cerevisiae deletion strains, locus YOR083W, strain WHI5 (second series), hits give low values 1.01 | S. cerevisiae deletion strains, locus YOR083W, strain WHI5, hits give low values 0.945 | S. cerevisiae deletion strains, locus YOR106W, strain vam3, hits give low values 0.959 | S. cerevisiae deletion strains, locus YOR136W, strain idh2, hits give low values 0.994 | S. cerevisiae deletion strains, locus YOR144C, strain elg1, hits give low values 0.996 | S. cerevisiae deletion strains, locus YOR184W, strain ser1, hits give low values 0.982 | S. cerevisiae deletion strains, locus YOR231W, strain MKK1, hits give low values 1.06 | S. cerevisiae deletion strains, locus YOR265W, strain rbl2, hits give low values 0.99 | S. cerevisiae deletion strains, locus YOR270C, strain vph1, hits give low values 0.976 | S. cerevisiae deletion strains, locus YOR290C, strain snf2, hits give low values 0.941 | S. cerevisiae deletion strains, locus YOR316C, strain cot1, hits give low values 0.987 | S. cerevisiae deletion strains, locus YPL051W, strain arl3, hits give low values 0.981 | S. cerevisiae deletion strains, locus YPL055C, strain LGE1, hits give low values 1.02 | S. cerevisiae deletion strains, locus YPL078C, strain atp4, hits give low values 0.999 | S. cerevisiae deletion strains, locus YPL106C, strain sse1, hits give low values 0.946 | S. cerevisiae deletion strains, locus YPL240C, strain hsp82, hits give low values 0.987 | S. cerevisiae deletion strains, locus YPL241C, strain CIN2, hits give low values 0.995 and 0.994 | S. cerevisiae deletion strains, locus YPL256C, strain CLN2, hits give low values 1.06 | S. cerevisiae deletion strains, locus YPR119W, strain clb2, hits give low values 0.994 | S. cerevisiae deletion strains, locus YPR141C, strain kar3, hits give low values 0.987 | S. cerevisiae deletion strains, locus YPR163C, strain tif3, hits give low values 0.994 | S. cerevisiae deletion strains, locus YPR167C, strain met16, hits give low values 0.993 | S. cerevisiae deletion strains, strain wtn01, hits give low values 0.992 | S. cerevisiae strains, strain wild type, hits give low values 0.999
